# DT40 TDP1 CPT = qHTS for Inhibitors of human tyrosyl-DNA phosphodiesterase 1 (TDP1): qHTS in cells in presence of CPT; 420,000 tested, 12% active; Potency, µM (highest dose often 46.2 µM), inactives show at the top dose activity change, negative = growth inhibition, most hits filed as inhibitors; chicken DT40 Tdp1-/-;hTDP1 cells + 20 nM CPT, ATP luminescence, 48 h; also: potency is read from the fitted curve at half-maximal effect; % is scaled to controls: 0 for no effect and ±100 for the full control effect; nearly all actives have a fitted effect of over 55% in size
#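 Chicken DT40 Tdp1-/- cells complemented with human TDP1, 400 cells/well, exposed to compounds plus 20 nM camptothecin for at least 48 h at 37 C; viability read as ATP content by CellTiter-Glo luminescence.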
# ClpP mod = qHTS Assay for Activators of ClpP. 340,000 tested, 1.9% active. purified B. subtilis ClpP, FRET peptide cleavage, 20 min. AID 651965, 2013. Potency, µM (series often up to 57.5 µM), for the others: top-dose activity change, negative = active; active = well fitted falling curve with a large enough effect; inconclusive = small, poorly fitted or top-dose-only effect; inactive = no such curve, though single readings can be large or run the other way; also: potency is read from the fitted curve at half-maximal effect; the source files actives as falling curves though it sought activators and does not explain the sign; nearly all actives have a fitted effect of over 65% in size
# Target sequence (P80244 whole entry, looked up): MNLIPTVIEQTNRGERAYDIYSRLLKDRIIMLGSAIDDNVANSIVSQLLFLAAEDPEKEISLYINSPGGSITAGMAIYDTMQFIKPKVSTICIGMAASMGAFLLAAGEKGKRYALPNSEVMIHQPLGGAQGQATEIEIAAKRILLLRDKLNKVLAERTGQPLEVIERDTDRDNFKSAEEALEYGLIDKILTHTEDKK
#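 ClpP 10 microg/mL final, pH 8 Tris/KCl buffer with BSA, glycerol, Tween-20; compound pinned in; FRET-FV substrate; RT 20 min; Ex320/Em430; ΔFRET vs ADEP 5.8 microM, DMSO, no enzyme.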
# DRD3 antagonist = qHTS of D3 Dopamine Receptor Antagonist: qHTS. D(3) dopamine receptor (Homo sapiens), P35462. D3R cells, DiscoveRx beta-arrestin luminescence, antagonist mode; active compounds read low. max response, negative = inhibition, %. 360,000 tested, 2.5% active; in the data active = max response below about -50%; inconclusive = no clear call, values can overlap the other calls; also: % is scaled to controls: 0 for no effect and ±100 for the full control effect
# Target sequence (P35462 whole entry, looked up): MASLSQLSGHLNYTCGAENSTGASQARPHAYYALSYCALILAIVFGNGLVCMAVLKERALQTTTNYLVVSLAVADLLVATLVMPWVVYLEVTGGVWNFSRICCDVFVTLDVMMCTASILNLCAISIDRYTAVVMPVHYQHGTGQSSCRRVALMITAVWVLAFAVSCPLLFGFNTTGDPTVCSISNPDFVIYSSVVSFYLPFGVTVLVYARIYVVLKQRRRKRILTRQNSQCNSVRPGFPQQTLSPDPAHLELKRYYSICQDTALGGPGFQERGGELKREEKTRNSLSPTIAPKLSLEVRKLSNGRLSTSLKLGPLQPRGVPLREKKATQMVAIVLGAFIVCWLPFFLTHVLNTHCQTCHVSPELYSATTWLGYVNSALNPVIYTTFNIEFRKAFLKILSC
#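 Cells expressing the human receptor were seeded at 1500 cells/well, incubated overnight at 37 degrees C in 5% CO2, then exposed to library compounds with dopamine controls for 90 minutes at 37 degrees C before luminescent detection.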
# D3 ag = qHTS of D3 Dopamine Receptor Agonist: qHTS; max activation, %; 410,000 tested, 0.58% active; D3R DiscoveRx beta-arrestin cells, luminescence, 90 min; in the data active = max activation above about 30%; also: 0% is about no effect
#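 Cells at 1500/well, incubated overnight, then treated with pinned compounds (dopamine as control) for 90 min at 37 degrees C. DiscoveRx reagent added for 30 - 60 minutes at room temperature; luminescence read.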
# TDP1 cell noCPT = qHTS for Inhibitors of human tyrosyl-DNA phosphodiesterase 1 (TDP1): qHTS in cells in absence of CPT | Potency, µM (doses to about 46.2 µM), for the others: at the top dose activity change, negative = growth inhibition, actives largely listed as inhibitors | 420,000 tested, 15% active | DT40 Tdp1-/- hTDP1 cells, no CPT, ATP luminescence, 48 h; also: potency is read from the fitted curve at half-maximal effect; % is scaled to controls: 0 for no effect and ±100 for the full control effect; nearly all actives have a fitted effect of over 55% in size
#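 Compound effects on proliferation are scored in DT40 Tdp1-/-;hTDP1 cells in the absence of CPT. ATP levels (CellTiter-Glo luminescence) are recorded after a ≥48 hr, 37 °C incubation.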
# IL1B secr inh = qHTS for Inhibitors of Inflammasome Signaling: IL-1-beta AlphaLISA Primary Screen; 360,000 tested, 4.7% active; THP-1 LPS/ATP IL-1B secretion, AlphaLISA, 16 h; active compounds read low; activity change, % at 57.5 µM; AID 743279, 2014; in the data active = activity change below about -50%; inconclusive = mostly about -30% to -49%; also: % is scaled to controls: 0 for no effect and ±100 for the full control effect
#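 THP-1 cells pretreated 1 hr with compounds (up to 57.5 uM final), then stimulated with LPS (250 ng/mL final) plus ATP (1.25 mM final); secreted IL-1B measured by AlphaLISA after 16 hr, decreased signal indicating inhibition.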
# Active calls of the source: *; ? = inconclusive; . = no result shown. In the library only some 21% were active in any assay of this set; here they are far more common. Unless noted, calls follow the shape of the dose curve; as a rule, active = well fitted inhibition curve with a large enough effect; inconclusive = small, poorly fitted or top-dose-only effect; inactive = flat fitted curve, though single readings scatter.
SMILES,DT40 TDP1 CPT,ClpP mod,DRD3 antagonist,D3 ag,TDP1 cell noCPT,IL1B secr inh
Cn1c(SCC(=O)N/N=C/c2ccc([N+](=O)[O-])s2)nnc1-c1ccc(Cl)cc1,13µM*,1.1%,?,-14.3,20.6µM*,?
Cc1cccc(CN2CCC(CNC(=O)Cn3ncc4c([nH]c5ccccc54)c3=O)CC2)c1,-10.8%,-29.0%,-6.9,-9.9,2.8%,2.4
CC(=O)Nc1ccc(N=Nc2ccccc2)cc1,3.7%,-4.6%,0.0,1.8,3.2%,-21.1
Cc1cc([N+](=O)[O-])ccc1NCc1cccc2ccccc12,?,-4.9%,-8.9,2.9,15.8µM*,-65.6*
Cc1ccc(OCCCCn2c(CCNC(=O)C3CCCCC3)nc3ccccc32)cc1,?,-2.9%,.,.,15.8µM*,.
O=c1[nH]cnc2c1ncn2[C@H]1C[C@H](O)[C@@H](CO)O1,12.6µM*,-0.7%,.,.,?,.
COc1ccc(C(CNC(=O)c2cc(C)on2)N(C)C)cc1 (stereo unspecified),3.0%,-1.1%,-24.7,-23.6,-26.2%,-0.9
Cc1ccc(CN2C(=O)N/C(=C\c3ccc(N4CCOCC4)cc3)C2=O)cc1,-28.0%,3.4%,2.8,20.6,?,5.1
CCN(Cc1ccncc1)Cc1c(O)ccc2cc(Br)ccc12,5.4%,.,5.8,3.4,3.0%,?
N#Cc1c[nH]n2c(NC3CCCCC3)c(-c3cccc(Cl)c3)nc12,?,2.1%,.,-8.8,?,.
C[C@H]1CN([C@@H](C)CO)S(=O)(=O)c2ccc(Br)cc2O[C@@H]1CN(C)Cc1ccccc1,?,-0.1%,-15.7,-3.8,20.6µM*,0.0
CC(C(=O)N(C)C1CCCCC1)N1CCC(C(N)=O)CC1 (stereo unspecified),-8.8%,.,4.4,23.0,0.1%,-9.5
COc1ccccc1CNc1nc(NCc2ccccc2OC)c2sccc2n1,11.6µM*,?,5.3,-3.6,14.6µM*,-52.2*
COc1cc(CN2C(=O)C(C)ON=C2c2ccccc2F)cc(OC)c1 (stereo unspecified),?,1.5%,-5.4,-0.2,?,26.3
CC(C)(C)OC(=O)N1CCCC(C(=O)Nc2cccc(C(=O)NC3CC3)c2)C1 (stereo unspecified),-6.4%,-1.2%,-15.1,10.4,-8.0%,-17.4
COc1ccc(NC(=O)CSc2nnnn2C2CCCC2)c(OC)c1,-0.9%,0.4%,-10.7,-14.6,-2.0%,-29.9
Cc1ccc(-c2nc(=O)[nH]c3ccc(Br)cc23)cc1,?,1.4%,18.3,2.2,?,-15.1
Cc1ccc(C(=O)N2CCCC(C(=O)c3ccc(Cl)cc3C)C2)cn1 (stereo unspecified),-29.3%,.,4.0,21.0,20.6µM*,1.4
CC(=O)c1ccc(OC(C)C)c(CSc2nc(O)cc(=O)[nH]2)c1,-10.2%,-2.0%,-103.2*,-31.8,?,14.4
COc1ccc(CNC(=O)C2(C)Cc3c(-c4ccc5c(c4)OCO5)ccnc3O2)cc1OC (stereo unspecified),?,3.8%,1.9,8.7,16.4µM*,23.5
COc1ccc(Cl)cc1C(=O)CSc1nnnn1C1CCCC1,16.4µM*,-1.4%,-17.6,-5.1,18.4µM*,?
O=C(c1cc2nc(-c3ccco3)cc(C(F)(F)F)n2n1)N1CCN(c2ccccn2)CC1,25.9µM*,-2.6%,39.6,10.7,13µM*,-11.4
CCNC(=O)CSc1nnc(C2CC2)n1-c1ccccc1,5.2%,-6.2%,-24.8,0.6,1.8%,3.0
CCOC(=O)C1=C(COC(=O)Cc2ccccc2F)NC(=O)NC1C (stereo unspecified),5.3%,-24.9%,0.5,-16.9,-5.9%,-3.2
CCCCN1CC(COCc2ccccc2)Oc2cccc(Oc3ccc(F)cc3)c2S1(=O)=O (stereo unspecified),?,-1.2%,24.3,8.2,?,28.0
SMILES,DT40 TDP1 CPT,ClpP mod,DRD3 antagonist,D3 ag,TDP1 cell noCPT,IL1B secr inh
COc1ccccc1-c1nccc(NC2CCNCC2)n1,-3.0%,.,.,.,-0.2%,.
COc1nccnc1NS(=O)(=O)c1ccc(NC(=S)NC(=O)c2cccnc2)cc1,-12.8%,1.7%,-22.0,-8.8,-17.1%,35.1
CCOCCn1ccc2c(OCC(=O)Nc3ccccc3F)cccc2c1=O,?,-20.0%,10.3,3.0,?,-3.1
Cn1cc(S(=O)(=O)N2CCc3ccccc32)cc1C(=O)Nc1ccc(C(F)(F)F)cc1,?,-14.1%,.,1.1,?,.
Cc1noc(C)c1COc1ccc(C(=O)NCC(c2c(F)cccc2Cl)N(C)C)cc1 (stereo unspecified),?,0.6%,-4.5,-14.4,?,13.2
CCOC(=O)c1[nH]c(C)c(C(=O)OC)c1C,3.0%,.,11.5,3.0,8.2%,.
O=C(CSc1c(Cl)cccc1Cl)N1CCC(c2nc3ccccc3s2)CC1,?,0.5%,13.3,2.3,20.6µM*,-16.0
N#CCCN(C(=O)COC(=O)c1cc(S(=O)(=O)N2CCOCC2)ccc1Cl)c1ccc(F)cc1,10.4%,-4.7%,-5.1,4.3,-18.8%,-13.7
Cc1ccc(NC(=S)N(CCN(C)C)Cc2cc3cc(C)ccc3[nH]c2=O)cc1,?,-0.3%,-20.7,-7.2,?,-67.7*
Cc1ccc(C)c(N(CC(=O)NC2CCCC2)C(=O)c2cc3cc4cc(C)ccc4nc3s2)c1,8.2µM*,-0.8%,10.1,-4.7,11.2µM*,18.6
CCCCN(Cc1nc2ccccc2c(=O)[nH]1)C(=O)COc1ccc(F)cc1Cl,18.4µM*,-5.2%,2.3,1.6,14.6µM*,17.3
O=C(CC1C[C@H](C(=O)N2CCOCC2)[C@@]2(CCC3CCCC3)c3[nH]c4ccccc4c3CCN2C1=O)NCC12CC3CC(CC(C3)C1)C2 (stereo partly specified),16.4µM*,1.6%,-25.0,6.7,16.4µM*,?
CSCCC(NC(=O)c1ccccc1Br)C(=O)N1CCN(C/C=C/c2ccccc2)CC1 (stereo unspecified),2.59µM*,0.9%,-8.6,-1.5,?,-12.4
CCNc1ncc2nc(-c3ccccc3)c(=O)n(C)c2n1,-1.0%,.,.,.,1.3%,.
